Screening data as filed in PubChem.
Most compounds without a hit are left out; they make up all but 2.6% or so of the library.
AmpC inh det: Promiscuous and Specific Inhibitors of AmpC Beta-Lactamase (assay with detergent); AID 584, 2007; P00811; Potency, µM (series often up to 28.7 µM), inactives show top-dose activity change, negative = inhibition; hit rate 0.09% among 71,000; purified AmpC, nitrocefin hydrolysis with detergent; active = well fitted curve in the direction sought with a large enough effect; inconclusive = small, poorly fitted or top-dose-only effect; also: % is scaled to controls: 0 for no effect and ±100 for the full control effect
Target sequence (P00811 whole entry, looked up): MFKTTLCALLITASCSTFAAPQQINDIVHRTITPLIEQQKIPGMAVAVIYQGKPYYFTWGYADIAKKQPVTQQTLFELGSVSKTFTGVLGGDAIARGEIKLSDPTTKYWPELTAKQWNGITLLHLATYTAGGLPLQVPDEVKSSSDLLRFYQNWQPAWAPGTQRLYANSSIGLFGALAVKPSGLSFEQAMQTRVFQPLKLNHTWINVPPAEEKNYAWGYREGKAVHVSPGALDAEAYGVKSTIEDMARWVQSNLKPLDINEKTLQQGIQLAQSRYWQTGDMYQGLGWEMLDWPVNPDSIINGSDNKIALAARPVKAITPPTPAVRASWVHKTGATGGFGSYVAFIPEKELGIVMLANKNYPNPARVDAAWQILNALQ
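E. coli AmpC (5.3 nM) in 20 mM phosphate pH 7.0 with 0.01% Triton X-100, preincubated 15 min RT with compound; nitrocefin (2 uL of 800 uM stock) hydrolysis followed by 480 nm absorbance every 20 s over 4 min.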
AmpC inh no det: Promiscuous and Specific Inhibitors of AmpC Beta-Lactamase (assay without detergent); P00811; Potency, µM (top dose mostly 28.7 µM), for the others: at the top dose activity change, negative = inhibition; hit rate 1.8% among 71,000; AmpC nitrocefin hydrolysis, absorbance 480 nm, no detergent; AID 585, 2007; also: % of control where 0% means no effect
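AmpC in 20 mM phosphate buffer pH 7.0 was preincubated 15 min at room temperature with compounds. Nitrocefin (800 uM stock) was then added and hydrolysis followed at 480 nm every 20 s for 4 min.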
SmPrx2 inh: Schistosoma Mansoni Peroxiredoxins (Prx2). Schistosoma mansoni peroxiredoxin 2 (Prx2). Potency, µM. S. mansoni Prx2 activity coupled to TGR/GSH (TGR is thioredoxin glutathione reductase), NADPH fluorescence loss, qHTS. hit rate 0.07% among 65,000
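Enzyme mix: 100 uM NADPH, 25 nM TGR, 700 uM GSH, 50 nM Prx2 in 100 mM phosphate pH 7.4, 10 mM EDTA, 0.01% Tween-20. 15 min RT with compound; NADPH/GSH added, H2O2 starts reaction; NADPH fluorescence read 8 min.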
LT uptake inh: qHTS Assay for Anthrax Lethal Toxin Internalization; Cells, anthrax lethal toxin internalization, FRET ratio (460/530); Potency, µM (top dose mostly 40 µM), for inactives: top-dose activity change, negative = inhibition, hits mostly inhibitors; hit rate 0.67% among 70,000; AID 912, 2007; also: % is scaled to controls: 0 for no effect and ±100 for the full control effect; nearly all actives have a fitted effect of over 50% in size
Numbers without * were called inactive; u = inconclusive; x = no result given; ! = not active in a repeat; [ ] = remark or other dose. Unless noted, calls follow the shape of the full dose curve. Potency is read from the fitted curve at half-maximal effect.

SMILES | AmpC inh det | AmpC inh no det | SmPrx2 inh | LT uptake inh
Cc1ccc(-c2noc(CN3C(C)CCCC3C)n2)cc1 (stereo not given) | 12.3% | 3.98µM*[single pt active] | >57 | -12.1%
C=N[C@H](C(=O)N[C@@H]1C(=O)N2[C@@H]1SC(C)(C)[C@@H]2C(=O)O)c1ccccc1 | 0.158µM* | 0.126µM* | >57 | u
N#CC1=C2SCN(Cc3ccco3)CN2C(=O)CC1c1c(F)cccc1Cl (stereo not given) | 9.5% | 3.98µM*[single pt active] | >57 | -10.7%
O=C(O)c1cc(Cl)cc(Cc2cc(Cl)cc(C(=O)O)c2O)c1O | -4.4%[5.75 µM] | -6.7%[5.75 µM] | >57 | u
N=C(N)SCCc1ccc(OCc2ccc([N+](=O)[O-])cc2)cc1 | -6.9% | 15.8µM* | >57 | -19.4%
Cc1onc(-c2c(F)cccc2Cl)c1C(=O)NCc1cccs1 | -1.7% | -3.1% | >57 | 10.7%
O=C(NCCN1C(=O)C2C3C=CC(C3)C2C1=O)Nc1cccnc1 (stereo not given) | 13.5% | 3.98µM*[single pt active] | >57 | u
CN(C)CCNc1oc(-c2ccccc2F)nc1C#N | 12.5% | 3.98µM*[single pt active] | >57 | -7.5%
Cn1c(Cn2c(=O)sc3ccccc32)nnc1SCC(=O)Nc1cccc(Cl)c1 | 22.8% | 8.2% | >57 | 7.2%
CC(=O)OCC1OC(C#Cc2ccc(Cl)cc2)C=CC1OC(C)=O (stereo not given) | x | x | x | -7.4%[8 µM]
CCOC(=O)N1CCN(c2c(N3CCN(c4ccccn4)CC3)c(=O)c2=O)CC1 | 13.3% | 3.98µM*[single pt active] | >57 | -9.6%
CCOC(=O)c1ccc(OCc2nc(-c3cccs3)no2)cc1 | -1.0% | -3.0% | >57 | -35.7%
CC(C)(C)c1ccccc1OCC(=O)Nc1ncn[nH]1 | 10.8% | -1.9% | >57 | u
O=C(CCN1C(=O)C2C3C=CC(C3)C2C1=O)NCC1CCCO1 (stereo not given) | -1.9% | -5.4% | >57 | -5.3%
N#CC1=C2SCN(c3ccccc3)CN2C(=O)CC1c1ccccc1Cl (stereo not given) | 8.9% | 2.51µM* | >57 | u
O=C(NCCc1c[nH]c2ccccc12)c1c(Cl)nc2sccn12 | -3.0% | 12.6µM* | >57 | 9.1%
COc1ccc(NC(=O)Cn2nnc(-c3ccccc3NC(=O)c3ccco3)n2)cc1 | 8.5% | 12.6µM* | >57 | -0.5%
CC1=C(C(=O)OC(C)C)C(c2cccs2)n2ncnc2N1 (stereo not given) | 12.6% | 3.98µM*[single pt active] | >57 | u
CN(C)CCNC(=O)c1cc2c(=O)n(C)c3ccccc3c2n1C | 13.5% | u | >57 | 12.6µM*
O=S(=O)(c1ccccc1)N1CN2CN(C1)CN(S(=O)(=O)c1ccccc1)C2 | -2.6%[5.75 µM] | 5.0%[5.75 µM] | >57 | -5.1%[8 µM]
COc1ccc(CC(=O)Nc2cccc(-c3nnc(-c4cccc(C)c4)o3)c2)cc1OC | -2.7% | 108.2% | >57 | u
Cn1c(Cn2c(=O)sc3ccccc32)nnc1SCC(=O)N1CCOCC1 | 13.0% | 3.98µM*[single pt active] | >57 | -1.6%
O=c1c2ccccc2nc(SCc2nnc(-c3ccccc3Br)o2)n1-c1ccccc1 | -1.9% | 20µM* | >57 | 14.8%
Clc1ccc(CSc2ncnc3c2ncn3[C@@H]2CCCCO2)cc1 | -5.5%[5.75 µM] | 24.0%[5.75 µM] | >57 | -7.2%[8 µM]
O=c1cccc2n1C[C@@H]1C[C@H]2CN2CCCC[C@H]12 | -2.3% | -4.9% | >57 | u
SMILES | AmpC inh det | AmpC inh no det | SmPrx2 inh | LT uptake inh
Cc1ccc(C[C@H](Cc2nc3ccccc3[nH]2)c2nc3ccccc3[nH]2)cc1 | 0.9% | -9.9% | >57 | u
COc1ccc(C2CC(c3ccc(F)cc3)Nc3nc(N)nn32)cc1 (stereo not given) | 14.5% | 3.98µM*[single pt active] | >57 | u
CCN1C(=O)c2cccc3cccc1c23 | -1.1% | -2.6% | 3.94* | u
C=C1Cn2c(nnc2-c2ccc(Cl)cc2)S1 | 11.5% | 3.98µM*[single pt active] | >57 | 1.3%
C[C@H](NCCN(C)C)[C@@H]1CCC2C3CCc4cc(O)ccc4[C@H]3CCC21C (stereo not given in full) | -1.9%[5.75 µM] | 4.5%[5.75 µM] | >57 | u
COc1cccc(-c2nc(NC3CCNCC3)c3ccccc3n2)c1 | 3.4% | 14.7% | >57 | -22.9%
CCCCN1C(=O)c2ccccc2C1C(=O)NC1CCCC1 (stereo not given) | -1.6% | -1.3% | >57 | 3.7%
N#Cc1nc(-c2ccccc2F)oc1NCc1cccc2c1OCO2 | -4.2% | 13.0% | >57 | 11.4%
O=C(C1CCC(CNc2c(N3CCCCC3)c(=O)c2=O)CC1)N1CCCCC1 (stereo not given) | 10.8% | 3.98µM*[single pt active] | >57 | -6.3%
O=C1/C(=C/Nc2ccc3c(c2)OCO3)CCc2ccccc21 | 3.6% | -17.3% | x | 7.94µM*
C=C[C@@]1(C)C=C2CC[C@@H]3[C@](C)(CCC[C@@]3(C)C(=O)O)[C@H]2CC1 | -8.1% | -15.5% | >57 | u
O=C1CSC2(CCN(CCCN3c4ccccc4Sc4ccc(Cl)cc43)CC2)N1 | -4.8%[5.75 µM] | 69.2%[5.75 µM] | >57 | 7.0%[8 µM]
Cc1ccc2nc(NC(=O)C3CCCN(S(=O)(=O)c4cccnc4)C3)sc2c1 (stereo not given) | 12.8% | 3.98µM*[single pt active] | >57 | -29.5%
O=C(Cn1nc(Cc2cccnc2)c2ccccc2c1=O)N1CCC2(CC1)OCCO2 | 0.7% | -5.5% | >57 | 11.3%
COc1cccc(C2CC(=O)N3CN(c4cccc(Cl)c4C)CSC3=C2C#N)c1OC (stereo not given) | 12.6% | 3.98µM*[single pt active] | x | u
Cc1nccc2c1[nH]c1ccccc12 | -1.2% | 28.9% | >57 | u
CCN(CC)CCNC(=O)Cn1nc(Cc2cccnc2)c2ccccc2c1=O | 12.2% | 3.98µM*[single pt active] | >57 | u
Cc1ccc(SCN2CCCCC2)cc1 (tested in a mixture with another compound) | -3.7%[5.75 µM] | -5.2%[5.75 µM] | >57 | u
CC[C@]1(O)C[C@H]2CN(CCc3c([nH]c4ccccc34)[C@](C(=O)OC)(c3cc4c(cc3OC)N(C)[C@@H]3[C@](O)(C(=O)OC)[C@H](OC(C)=O)[C@]5(CC)C=CCN6CC[C@]43[C@@H]65)C2)C1 | -0.7% | 143.5% | >57 | u
N[C@]1(C(=O)O)CC[C@@H](C(=O)O)C1 | -1.3% | 3.6% | >57 | -0.5%
Cc1ccc(NC(=O)C2CCCN(S(=O)(=O)c3ccc4c(c3)oc(=O)n4C)C2)nc1 (stereo not given) | 13.9% | 3.98µM*[single pt active] | >57 | 2.9%
CCc1ccc(-n2c(O)cnc2Nc2nc(C)cc(C)n2)cc1 | 10.4% | 3.98µM*[single pt active] | >57 | -27.4%
O=C1c2ccccc2C(O)N1Cc1ccc2c(c1)OCO2 (stereo not given) | 13.3% | 3.98µM*[single pt active] | >57 | -4.9%
N#C[C@H]1CN[C@H](N)N[C@@H]1N | 5.2%[5.75 µM] | -0.6%[5.75 µM] | >57 | -2.2%[8 µM]
COc1ccccc1-c1nnc(NC(=O)c2ccc(S(=O)(=O)N(C)Cc3ccccc3)cc2)o1 | -2.3% | 27.2% | >57 | -0.7%
O=C(COC(=O)C1CCN(S(=O)(=O)c2cccs2)CC1)c1ccc2c(c1)OCCO2 | -3.0% | -17.3% | >57 | 0.0%
CC[C@@H]1CN2CCc3cc(OC)c(OC)cc3[C@H]2C[C@@H]1C[C@@H]1NCCc2cc(OC)c(OC)cc21 | x | x | >57 | x
